High-throughput results as filed in PubChem BioAssay.
An excerpt weighted towards active compounds, which were near 1.3% of everything screened.
EPAC1 antag: EPAC1 (human) antagonism | 360,000 compounds, 0.14% hits | Potency, µM (top dose mostly 115 µM), inactives show top-dose activity change, negative = inhibition, usual class: inhibitors | AID 720709 | O95398 | EPAC1 GEF assay, Rap1b-BODIPY-GDP exchange fluorescence;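 note: plate controls were vehicle for no effect and positive control for full effect; nearly all actives have a fitted effect of over 50% in size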
EPAC2 antag: blocks human EPAC2 exchange factor; Q8WZA2; EPAC2 GEF exchange of Rap1B-BODIPY-GDP, fluorescence; Potency, µM (series often up to 114 µM), inactives show at the top dose activity, negative = inhibition, hits mostly inhibitors; 360,000 compounds, 0.18% hits; note: % is set by controls: 0 for no effect and ±100 for the full control effect; nearly all actives have a fitted effect of over 45% in size
EPAC2 ag: activates human EPAC2 exchange factor; Potency, µM (doses to about 154 µM), without a hit: at the top dose activation, most hits filed as activators; EPAC2 activation, biochemical qHTS; response scale: 100% = 6.5 mM cAMP response; 360,000 compounds, 0.079% hits; AID 720711; Q8WZA2; note: nearly all actives have a fitted effect of over 50% in size
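EPAC2 (100 nM) mixed with Rap1B loaded with BODIPY-GDP (250 nM) plus 50 uM unlabeled GDP; compounds pinned in, 5 min RT, then read every 5 min for 30 min (ex 480, em 540 nm). Normalized to cAMP control.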
BRCA1 expr up: increases BRCA1 expression. MCF7-BRCA1-FFLuc reporter, luminescence, 48 h; response scale: scaled: vehicle 0%, 10 µM genistein 100%. 380,000 compounds, 1.1% hits. Potency, µM (doses to about 46.1 µM), inactives show at the top dose activation, most hits filed as activators; note: nearly all actives have a fitted effect of over 80% in size
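48 h compound treatment of MCF7-BRCA1-FFLuc cells (phenol-red free MEM, 37 °C), then 15 min with luciferase substrate and luminescence imaging.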
EPAC1 agonist: activates human EPAC1 exchange factor; Potency, µM (highest dose often 154 µM), for inactives: at the top dose activation, actives largely listed as activators; AID 720707; 360,000 compounds, 0.073% hits; EPAC1 agonist qHTS, biochemical assay; response scale: 100% = response to 6.5 mM cAMP; O95398; note: nearly all actives have a fitted effect of over 60% in size
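Normalized to 6.5 mM cAMP, activity reflects EPAC1-catalysed release of BODIPY-GDP from Rap1B, followed kinetically over 30 min at 480 nm excitation, 540 nm emission. Reaction contained 100 nM EPAC1, 250 nM Rap1B-BODIPY-GDP, 50 uM GDP.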
RGS4 inh: inhibitors of human regulator of G protein signaling 4; P49798; Transcreener GDP fluorescence polarization, RGS4-accelerated GTP hydrolysis; Potency, µM (doses to about 114 µM), inactives show top-dose activity change, negative = inhibition, most hits filed as inhibitors; 390,000 compounds, 0.039% hits; AID 504845; note: % is set by controls: 0 for no effect and ±100 for the full control effect; nearly all actives have a fitted effect of over 75% in size
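MLSMR compounds (23 nl, pin-transferred) preincubated 10 min at room temperature with a 500nM (2x) first reagent, then RGS4 at 900nM (2x) plus Transcreener GDP mix added; fluorescence polarization (620/688 nm) read before and after 90 min at 30 °C.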
Starred values were filed as active, the others as inactive; ? = inconclusive; · = no result shown; [ ] = dose if it differs, or a comment. Calls come from the whole dose curve; as a rule, active = well fitted curve in the direction sought with a large enough effect; inconclusive = small, poorly fitted or top-dose-only effect, or another doubt; inactive = no such curve, though single readings can be large; an effect the other way counts as inactive or inconclusive. Potency is the fitted concentration of half-maximal effect.

SMILES | EPAC1 antag | EPAC2 antag | EPAC2 ag | BRCA1 expr up | EPAC1 agonist | RGS4 inh
CN(C)C(CNS(=O)(=O)c1ccc(F)cc1)c1cccnc1 (configuration not stated) | -0.8% | -1.9% | 1.3% | -1.6% | -2.8% | 0.7%
O=S(=O)(O)c1cc(O)c2c(O)c(N=Nc3cc(Cl)ccc3O)c(S(=O)(=O)O)cc2c1 | ? | 28.2µM* | -11.4% | -43.7% | 0.7% | -60.3%[56.9 µM]
COc1cc(C(=O)Nc2ccc3c(c2)OCCO3)ccc1OC(C)C | 3.9% | -6.0% | 19.5% | ? | 7.8% | 18.6%
Cc1ncc([N+](=O)[O-])n1CCN1C(=O)c2ccccc2C1=O | -2.0% | -0.3% | 5.3% | -12.8% | 2.7% | -20.9%
Cc1c(Cl)cccc1Nc1nc(N)nc(CSc2ncccn2)n1 | 3.7% | -3.9% | 0.4% | 10µM* | 3.5% | -27.2%
CN(C)c1ccc(N=Nc2ccc(S(N)(=O)=O)cc2)cc1 | -12.4% | -4.7% | -7.5% | 2µM* | -9.5% | -18.8%
O=c1c2ccccc2oc2cc(C#Cc3ccccn3)ccc12 | 2.5% | 0.0% | -7.6% | ? | 1.6% | -19.8%
CCc1ccccc1NC(=O)c1cnc2sc(N3CCOCC3)nn2c1=O | · | · | · | · | · | -13.8%
CC(Sc1nnc2ccccn12)C(=O)Nc1ncc(Cl)cc1Cl (configuration not stated) | -9.0% | -4.6% | -5.4% | 80.1% | -4.2% | -12.6%
COC(=O)c1ccc(NC(=O)Cn2nnc3ccccc32)cc1 | 9.3% | 14.8% | -5.6% | 10µM* | -2.4% | -3.0%
CCOC(=O)c1c(C)[nH]c(C)c1S(=O)(=O)NCCN1CCN(c2cc(Cl)ccc2C)CC1 | -12.8% | ? | 3.7% | -86.7% | -14.9% | -24.7%
Cn1c(SCc2ccc(F)cc2)nnc1-c1ccccn1 | 5.9% | 14.0% | -5.5% | 4.47µM* | 2.2% | -23.1%
O=[n+]1cc(-c2ccc(F)cc2)n([O-])c2c1CCC2 | 0.5% | -0.7% | 4.0% | 7.5% | 8.5% | -8.2%
O=C(NC(=S)Nc1ccccc1)c1cccs1 | 0.3% | 1.2% | 3.5% | 5.62µM* | 2.0% | -11.3%
C=CC(C)N1C(=O)S/C(=C\c2ccc(N3CCOCC3)cc2C)C1=O (configuration not stated) | 35.5µM* | -1.1% | 1.3% | 91.5% | -38.4% | 4.5%
Cc1cccc(-n2c3nc(=O)[nH]c(=O)c-3cc3cc([N+](=O)[O-])ccc32)c1 | 4.2% | -1.0% | -5.3% | -32.8% | 4.3% | -52.8%
O=C(O)c1ccc(-c2ccccn2)s1 | 9.9% | 7.9% | 4.7% | 10µM* | -6.2% | -1.3%
Cc1ccc(/C(N)=N/OC(=O)c2ccc(F)cc2)cc1 | 0.0% | 0.4% | -0.6% | 10µM* | 0.0% | -18.4%
COc1ccc2oc(=N)c(C(=O)Nc3ccccc3)cc2c1 | 0.0% | 1.0% | -1.2% | 49.7% | 0.0% | 8.0%
O=C(c1ccco1)N1CCN(C(=O)c2ccco2)CC1 | -5.5% | 3.8% | 15.3% | 18.6% | 9.3% | ·
Cn1c(=O)[nH]c(=O)c2c1nc(OC(=O)c1ccccc1)n2CC(O)COc1ccc(F)cc1 (configuration not stated) | -1.7% | -0.3% | 6.1% | 1.2% | 4.2% | -10.7%
COc1cccc(C(=O)NCCSc2ccc(F)cc2)c1 | 4.9% | -4.0% | -6.5% | 11.2µM* | -3.0% | ?
COc1ccc(CCNS(=O)(=O)c2ccc3c(c2)CCCC3)cc1OC | -11.2% | -6.6% | 10.3% | -6.1% | 2.1% | 1.8%
COc1ccc(CNC(=O)CSc2ccsc2[N+](=O)[O-])cc1 | -9.0% | -13.5% | 9.5% | 10µM* | -2.5% | -11.6%
O=C(NCCc1cccs1)c1ccc(Cl)c(Cl)c1 | -5.8% | -5.9% | 12.3% | 3.98µM* | 4.7% | 6.6%
SMILES | EPAC1 antag | EPAC2 antag | EPAC2 ag | BRCA1 expr up | EPAC1 agonist | RGS4 inh
Cc1ccc(S(=O)(=O)/C=C/C#N)cc1 | · | · | · | · | · | 5.97µM*
C[C@@H](CO)NC(=O)c1ccc2c3n(nc2c1)-c1ccccc1CO3 | -6.0% | 5.4% | 6.3% | ? | 4.8% | 13.3%
CC(C)CN(CCNC(=O)c1cn(C)c2ccc(S(=O)(=O)N3CCCCCC3)cc2c1=O)CC(C)C | · | · | · | · | · | -6.2%
CN1CCN(/N=C/c2ccc(Br)cc2)CC1 | -17.8% | 9.2% | 5.3% | 5.62µM* | -3.6% | 3.4%
COc1ccc(-c2cn(Cc3ccc(C)cc3)nn2)cc1 | 8.9% | 14.6% | 3.1% | 8.91µM* | -8.7% | -1.3%
NC(=O)C1CCN(CC(=O)Nc2cc(Cl)ccc2Oc2ccccc2)CC1 | -7.6% | -15.9% | 3.3% | -1.0% | 6.4% | -18.4%
COc1cccc(/C=N/Nc2nc3ccccc3[nH]2)c1OC | -25.2% | 7.6% | 7.9% | 7.94µM* | 8.5% | 2.5%
c1csc(-c2nc(N3CCCCC3)no2)c1 | 13.6% | 0.7% | 6.1% | 6.31µM* | 6.5% | -1.4%
O=C(c1ccc2c3n(nc2c1)-c1ccccc1CO3)N1CCCCC1 | -2.3% | 6.3% | -6.8% | ? | -16.1% | -9.1%
Cc1onc(-c2c(Cl)cccc2Cl)c1COC(=O)c1ccc(Cl)cc1 | -11.3% | 3.55µM* | 7.5% | -3.1% | -0.9% | -9.7%
Cc1cccc(Cn2c(=O)oc3ccc(C)cc32)c1 | -2.8% | 79.4µM* | -3.5% | -2.2% | -4.3% | -15.0%
O=C(NC1CC1)c1cc2cc3ccccc3nc2s1 | -12.2% | 0.9% | 7.0% | 5.01µM* | -2.4% | 3.1%
O=S(=O)(NCC(c1cccnc1)N1CCN(c2ccccc2F)CC1)c1cccs1 (configuration not stated) | ? | -12.8% | -7.9% | -0.9% | -9.3% | -4.6%
Cc1ccc(NC(=O)Nc2cccnc2)cc1Cl | -17.1% | -2.7% | 8.2% | 12.6µM* | -1.3% | 2.0%
C=CCn1c2ccccc2c(=O)c2cc(C#Cc3ccccn3)ccc21 | -7.4% | 4.2% | 15.5% | 8.91µM* | -7.2% | -37.0%
O=S(=O)(c1ccccc1)N(Cc1nc(-c2ccccc2)no1)C1CCCCC1 | -4.1% | -9.0% | 17.1% | -41.9% | 5.7% | -23.6%
CN(C)c1ccc(C#Cc2ccc3cc(CCO)oc(=O)c3c2)cc1 | 5.6% | -7.6% | -2.7% | ? | -7.1% | -9.3%
CC(C)(O)C(=O)N/N=C\c1ccc(OC/C=C/c2ccccc2)cc1 | -22.6% | -7.1% | -11.1% | ? | -10.1% | 8.5%
COc1ccc(-c2cc(=O)oc3cc(OC(C)C(=O)O)ccc23)cc1 (configuration not stated) | 0.0% | 0.9% | -2.7% | 2.0% | 0.0% | -13.3%
Fc1ccc(CSc2nnc3ccccn23)c(Cl)c1 | 3.7% | 6.1% | 1.5% | 10µM* | 7.9% | -17.9%
CCOC(=O)c1nc2sc3c(c2c(=O)[nH]1)CCC(C)C3 (configuration not stated) | -20.5% | -1.7% | 2.9% | -3.6% | -1.6% | -3.1%[11.4 µM]
